In PubChem BioAssay (EPA / NIEHS) one finds outcome and AC50 data, which are given here for 22 molecules.

Assay [1] addresses Transcription factor E2F1 (Homo sapiens) (UniProt Q01094). The assay is described as follows: ATG_E2F_CIS: Attagene CIS-FACTORIAL HepG2 Assay for human E2F Transcription Factor 1 (AID 2282935). To be noted: HepG2 Attagene cis-reporter, E2F reporter RNA transcripts; actives raise or lower the signal. The procedure, abridged: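 In this cis-factorial format, endogenous factor activity drives transfected reporters in HepG2; transcripts collected at 24 h are quantified by fluorescence after RT-PCR and capillary separation.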

Assay [2] in a line: ATG_E_Box_CIS: Attagene CIS-FACTORIAL HepG2 Assay for human Enhancer Box (E-box) (AID 2282936). To be noted: HepG2 E-box cis-reporter transcription, actives raise or lower the signal. The procedure, abridged:
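Measured 24 h post-dosing in HepG2 cells transfected with multiple cis-regulated reporter units, signal being reporter mRNA induction detected by fluorescent RT-PCR with capillary electrophoresis; gain or loss fitted against DMSO.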

Assay [3] can be described thus: ATG_M_61_CIS: Attagene CIS-FACTORIAL HepG2 Assay for M61 Transcription Factor (Internal Marker) (AID 2282937). The settings on record: HepG2 Attagene CIS-FACTORIAL M61 internal marker reporter; actives raise or lower the signal. The essentials:
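Cells were transfected with reporter units under cis-regulatory promoters, treated with chemicals for 24 h, then lysed for RNA. Reporter transcripts were quantified by RT-PCR and capillary electrophoresis, and activity was fitted bidirectionally against DMSO.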

Assay [4] in a line: ATG_EGR_CIS: Attagene CIS-FACTORIAL HepG2 Assay for human Early Growth Response 1 (EGR1) (AID 2282938). The settings on record: HepG2 Attagene CIS-FACTORIAL EGR reporter mRNA; actives raise or lower the signal. The essentials:
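Endogenous TF activity in HepG2 liver cells was gauged through cis-promoter reporter constructs transiently transfected. After 24 h dosing, reporter mRNA was quantified by RT-PCR and capillary electrophoresis, and curves fitted in both directions versus DMSO.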

The nature of assay [5]: ATG_M_19_CIS: Attagene CIS-FACTORIAL HepG2 Assay for M19 Transcription Factor (Internal Marker) (AID 2282939). To be noted: HepG2 Attagene CIS-FACTORIAL M19 internal marker reporter; actives raise or lower the signal. The procedure, abridged: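 HepG2, MRTU transient transfection, 24 h dosing. Total RNA → RT-PCR → 6-FAM primer extension → HpaI digest → CE fluorescence. Bidirectional curve fit, DMSO negative control.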

Assay [6] in a line: ATG_ERE_CIS: Attagene CIS-FACTORIAL HepG2 Assay for Estrogen Response Element (ERE) (AID 2282940). The settings on record: HepG2 ERE cis-reporter, Attagene RNA transcript; actives raise or lower the signal. The procedure, abridged:
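After a 24 h chemical treatment, RNA from reporter-transfected HepG2 cells is reverse-transcribed, PCR-amplified and fluorescently labelled. Fragments separated by capillary electrophoresis give reporter signal; DMSO serves as negative control.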

A short description of assay [7]: ATG_Ets_CIS: Attagene CIS-FACTORIAL HepG2 Assay for human Erythroblast Transformation Specific (ETS) (AID 2282941). The settings on record: HepG2 ETS cis-reporter transcription, actives raise or lower the signal. The procedure, abridged:
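Bidirectional fit versus DMSO of reporter mRNA signal, detected by RT-PCR and capillary electrophoresis in HepG2 cells transiently transfected with cis-element reporters and dosed 24 h.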

In assay [8] the target is Hepatocyte nuclear factor 3-beta (Homo sapiens) (UniProt Q9Y261). The assay is described as follows: ATG_FoxA2_CIS: Attagene CIS-FACTORIAL HepG2 Assay for human Forkhead box A2 (FOXA2) (AID 2282942). The settings on record: HepG2 cis-reporter transcription factor activity, 24 h; actives raise or lower the signal. The essentials: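 Endogenous transcription factor activity was read in HepG2 cells carrying transiently transfected cis-promoter reporter units. After 24 h dosing, reporter mRNA was quantified by RT-PCR and capillary electrophoresis, and values fitted bidirectionally versus DMSO.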

A short description of assay [9]: ATG_FoxO_CIS: Attagene CIS-FACTORIAL HepG2 Assay for human Forkhead box O (FoxO) (AID 2282943). To be noted: HepG2 Attagene cis-reporter, FoxO element, mRNA; actives raise or lower the signal. The essentials:
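Values reflect reporter mRNA induction or loss in HepG2 cells 24 h post-dosing, fitted bidirectionally with DMSO as negative control and baseline. Detection used RT-PCR and fluorescence capillary electrophoresis.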

Assay [10] in a line: ATG_GATA_CIS: Attagene CIS-FACTORIAL HepG2 Assay for human GATA Binding Protein (AID 2282944). To be noted: HepG2 GATA cis-element reporter, Attagene multiplex mRNA; actives raise or lower the signal. The essentials: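 Cells: HepG2, transiently transfected with cis-regulated reporter transcription units. Exposure: 24 h. Detection: RT-PCR plus capillary electrophoresis of FAM-labeled fragments. Analysis: bidirectional, DMSO as baseline.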

A structure can be active in one record and inactive in another. Active and inactive are the calls of the source. Rule for the calls: active = hit-call score of the fitted dose curve at least 0.9, where 1 is the maximum; inactive = score below 0.9.

Chain of Hepatocyte nuclear factor 3-beta (Homo sapiens) (Q9Y261 whole entry, looked up): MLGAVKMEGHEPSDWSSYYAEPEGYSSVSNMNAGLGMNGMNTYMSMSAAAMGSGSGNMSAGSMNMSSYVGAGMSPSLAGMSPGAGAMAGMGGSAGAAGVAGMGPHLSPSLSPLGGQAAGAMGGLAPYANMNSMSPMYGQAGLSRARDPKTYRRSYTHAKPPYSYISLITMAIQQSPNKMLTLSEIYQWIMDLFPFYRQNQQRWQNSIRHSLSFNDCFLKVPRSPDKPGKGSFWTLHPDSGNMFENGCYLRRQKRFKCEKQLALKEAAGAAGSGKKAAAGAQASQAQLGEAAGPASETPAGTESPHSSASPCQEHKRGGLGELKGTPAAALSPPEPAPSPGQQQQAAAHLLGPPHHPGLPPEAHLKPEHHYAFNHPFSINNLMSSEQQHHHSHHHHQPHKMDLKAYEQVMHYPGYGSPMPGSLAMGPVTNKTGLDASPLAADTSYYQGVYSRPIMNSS
Chain of Transcription factor E2F1 (Homo sapiens) (Q01094 whole entry, looked up): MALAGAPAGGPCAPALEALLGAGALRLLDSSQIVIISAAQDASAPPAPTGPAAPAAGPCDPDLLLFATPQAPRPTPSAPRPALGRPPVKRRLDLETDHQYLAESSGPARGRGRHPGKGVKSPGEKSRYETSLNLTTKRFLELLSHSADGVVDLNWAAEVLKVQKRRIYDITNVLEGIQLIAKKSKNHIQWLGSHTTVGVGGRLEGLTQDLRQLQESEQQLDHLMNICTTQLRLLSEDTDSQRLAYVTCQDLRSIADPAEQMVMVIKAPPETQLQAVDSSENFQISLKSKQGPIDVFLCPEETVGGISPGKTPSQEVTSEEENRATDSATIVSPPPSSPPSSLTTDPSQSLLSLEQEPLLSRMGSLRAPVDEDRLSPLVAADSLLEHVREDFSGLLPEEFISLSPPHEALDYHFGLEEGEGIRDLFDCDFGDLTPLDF

As for `O=C(C=Cc1ccccc1)OCC=Cc1ccccc1`, the outcome in [1], in assay [2], in assay [3], in [4], in [5] and in [6] was inactive. The outcome in [7], in assay [8], in [9] and in [10] was inactive.
On to `CCCCCC=O`, for which the call in assay [1], in [2], in [3], in [4], in [5] and in [6] was inactive. Further, the call in assay [7], in assay [8], in assay [9] and in assay [10] was inactive.
A word on the AC50: it is the midpoint of the concentration-response curve, whichever way the signal moves. `O=C(O)C(F)(F)C(F)(F)C(F)(F)C(F)(F)C(F)(F)C(F)(F)C(F)(F)C(F)(F)C(F)(F)C(F)F`: the molecule was called inactive in assay [1], in [2], in [3], in [4], in [5] and in assay [7]. Moreover, the outcome in [8], in assay [9] and in assay [10] was inactive. For the same molecule, the AC50 in assay [6] is 26.3 µM (active).
`COC(=O)C1CCC(C(=O)OC)CC1` (stereo not drawn): the result in assay [1], in [2], in [3], in [4], in [5] and in assay [6] was inactive. The molecule was called inactive in assay [7], in assay [8], in assay [9] and in assay [10]. Moreover, in assay [6], the AC50 is 20.5 µM (active).
With `CCCCCCOC(=O)c1ccccc1`, the molecule was called inactive in assay [1], in [2], in [3], in [4], in assay [5] and in assay [6]. Moreover, the result in assay [7], in assay [8], in [9] and in [10] was inactive.
In the case of `FC(F)(F)C(F)(F)C(F)(F)C(F)(F)C(F)(F)C(F)(F)CCS`, the molecule was classed as inactive in [1], in [2], in [3], in [4], in assay [5] and in assay [7]. Besides, the molecule was called inactive in assay [8], in assay [9] and in [10]. Further, the AC50 in assay [6] was 26.4 µM (active).
Regarding `Oc1ccc(Nc2ccccc2)cc1`, the result in assay [1], in assay [3], in assay [4], in assay [5], in assay [7] and in [8] was inactive. The result in assay [9] and in [10] was inactive. Further, the AC50 in assay [2] was 100 µM (active); in [6], 8.42 µM (active).
As for `CC(C)(C)c1ccc(OC2CCCCC2O)cc1` (stereo not drawn), the molecule was called inactive in [1], in assay [2], in assay [3], in assay [4], in [5] and in [6]. The result in assay [7], in [8], in [9] and in [10] was inactive.
In the case of `Nc1ccc([N+](=O)[O-])cc1O`, the call in assay [1], in assay [2], in assay [3], in [4], in [5] and in assay [6] was inactive. The result in assay [7], in [8], in [9] and in assay [10] was inactive.
In the case of `CCCCCCCCCCCCCCCC[N+](C)(C)Cc1ccccc1`, the molecule was classed as inactive in assay [1], in assay [3], in [4], in [5], in assay [6] and in [7]. Also, the molecule was called inactive in [8], in [9] and in assay [10]. In addition, the AC50 in [2] is 47.1 µM (active).
Turning to `O=C(OCCOCCOCCOC(=O)c1ccccc1)c1ccccc1`, the call in assay [1], in assay [2], in [3], in assay [4], in [5] and in assay [7] was inactive. The call in [8], in [9] and in assay [10] was inactive. Besides, in assay [6], the AC50 is 0.62 µM (active).
Consider `O=C(O)C(F)(F)C(F)(F)F`, for which the outcome in assay [1], in assay [2], in [3], in [4], in assay [5] and in assay [6] was inactive. Also, the call in assay [7], in assay [8], in [9] and in assay [10] was inactive.
`CCCCOc1ccc(N)cc1`: the molecule was classed as inactive in [1], in assay [2], in assay [3], in assay [4], in assay [5] and in assay [6]. In addition, the molecule was classed as inactive in assay [7], in [8], in assay [9] and in assay [10].
Take `OCC(F)(F)C(F)(F)C(F)(F)C(F)(F)C(F)(F)C(F)F`: the result in [1], in assay [2], in assay [3], in assay [4], in assay [5] and in [7] was inactive. Moreover, the molecule was classed as inactive in assay [8], in [9] and in [10]. In addition, in [6], the AC50 was 6.1 µM (active).
Take `CO[Si](OC)(c1ccccc1)c1ccccc1`: the result in assay [1], in assay [2], in [3], in assay [4], in assay [5] and in [7] was inactive. In addition, the molecule was classed as inactive in [8], in assay [9] and in [10]. Besides, the AC50 in assay [6] is 72.8 µM (active).
In the case of `C=CC(=O)OCC(F)(F)C(F)(F)C(F)(F)C(F)(F)C(F)(F)C(F)(F)C(F)(F)F`, the outcome in assay [1], in assay [2], in [3], in [4], in [5] and in assay [7] was inactive. For the same molecule, the outcome in [8], in assay [9] and in assay [10] was inactive. For the same molecule, the AC50 in [6] was 21 µM (active).
Consider `O=C(O)C(F)(F)C(F)(F)C(F)(F)F`, for which the molecule was classed as inactive in [1], in assay [2], in assay [3], in assay [4], in [5] and in assay [6]. In addition, the molecule was classed as inactive in assay [7], in assay [8], in [9] and in assay [10]. Moreover, in assay [6], the half-maximal activity concentration (AC50) was 150 µM (active).
For `FC(F)(F)C(F)(F)C(F)(F)C(F)(F)CCI`, the call in assay [1], in assay [2], in assay [3], in [4], in assay [5] and in [6] was inactive. Further, the call in assay [7], in assay [9] and in [10] was inactive. For the same molecule, the AC50 in [6] was 16.3 µM (active).
`FC1CC(F)(F)C(F)(F)C1(F)F` (stereo not drawn): the result in assay [1], in [2], in assay [3], in assay [4], in assay [5] and in [6] was inactive. Also, the outcome in assay [7], in [8], in [9] and in assay [10] was inactive.
`OC[C@@H](O)[C@@H](O)[C@H](O)[C@@H](O)CO`: the call in assay [1], in assay [2], in assay [3], in [4], in assay [5] and in assay [6] was inactive. In addition, the molecule was called inactive in [7], in [8], in [9] and in assay [10]. The AC50 in [6] is 30.6 µM (active).
`C=CC(=O)OCC(F)(F)C(F)(F)C(F)(F)C(F)(F)COC(=O)C=C`: the result in assay [1], in assay [3], in [5], in assay [6], in assay [7] and in [8] was inactive. Besides, the molecule was called inactive in [9] and in assay [10]. Moreover, the concentration at half-maximal activity (AC50) is 34.9 µM (active) in assay [2] and 63 µM (active) in assay [4].
As to `CC(C)c1ccccc1N`, the call in assay [1], in assay [2], in [3], in assay [4], in assay [5] and in [6] was inactive. Further, the result in assay [7], in assay [8] and in assay [10] was inactive. The AC50 in assay [9] is 152 µM (active).
